# Laboratory results as given in PubChem BioAssay (NCATS).
# Inconclusive results are not listed. Where a call stands in place of a potency, no number is given. Unmarked numbers belong to inactive results. The source made the active and inactive calls. Calls follow the shape of the dose curve; as a rule, active = well fitted inhibition curve with a large enough effect; inconclusive = small, poorly fitted or top-dose-only effect; inactive = flat fitted curve, though single readings scatter.
# Biological target: Calcium and integrin-binding protein 1 (Homo sapiens) (UniProt Q99828)
# Sequence (Q99828 whole entry, looked up): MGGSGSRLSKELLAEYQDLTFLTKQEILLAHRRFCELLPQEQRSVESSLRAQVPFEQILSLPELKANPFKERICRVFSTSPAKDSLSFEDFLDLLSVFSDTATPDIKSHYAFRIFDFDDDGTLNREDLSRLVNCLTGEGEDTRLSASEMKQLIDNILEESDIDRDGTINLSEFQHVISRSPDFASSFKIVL
# Assay: Primary qHTS for Identification of Calcium Integrin Binding Protein 1 (CIB1) Competitor (AID 1508620);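 also: GST tagged CIB1 binding a fluorescein labelled alphaIIb integrin peptide tracer; top concentration of the series differs between compounds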
# Details: CIB1-GST / FITC-alphaIIb peptide fluorescence polarization; series mostly up to 57.7 µM
# Outline: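 Fluorescence polarization competition: CIB1-GST (1 uM final) preincubated with compound 15 min at room temperature, then FITC-labeled alphaIIb peptide (100 nM final) added for another 15 min. Polarization read at Ex 480/Em 540.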
SMILES,Potency,"activity change, negative = inhibition"
O=C(NCCCCN1CCOCC1)c1cc2ccccc2o1,inactive,
CC(=O)NCCC(=O)N[C@@H](CCC(N)=O)C(=O)N[C@@H](CO)C(=O)N[C@@H](CCC(N)=O)C(=O)N[C@@H](CCC(N)=O)C(=O)N[C@H](C(=O)N[C@@H](Cc1ccccc1)C(=O)N[C@]1(C)CCCCCCC=CCCC[C@@](C)(C(=O)N[C@@H](CCC(N)=O)C(=O)N[C@@H](CC(N)=O)C(N)=O)NC(=O)[C@H](CC(C)C)NC(=O)[C@H](CC(C)C)NC(=O)[C@@H](CCCNC(=N)N)NC(=O)[C@H](Cc2c[nH]c3ccccc23)NC(=O)[C@H](CC(C)C)NC(=O)[C@H](CC(N)=O)NC1=O)[C@H](C)O,inactive,
CCCCCCCCCCCCCCCC(=O)O[C@H]1[C@@H](O)[C@@H](O)[C@@H]([C@H](NC(=O)[C@@H]2C[C@@H](CCC)CN2C)[C@H](C)Cl)O[C@@H]1SC,inactive,
CCNC(=O)CCCC=CC[C@@H]1[C@H](C=CC(O)CCc2ccccc2)[C@@H](O)C[C@@H]1O (stereo not given in full),inactive,
CC(=O)OCC(=O)[C@@]12OC(C)(C)O[C@H]1C[C@H]1[C@@H]3C[C@H](F)C4=CC(=O)C=C[C@]4(C)[C@@]3(F)[C@@H](O)C[C@@]12C,inactive,
CN1N=C(N)c2cn([C@@H]3O[C@H](COP(=O)(O)O)[C@@H](O)[C@@H]3O)c3ncnc1c23,inactive,
C[C@H]1[C@H](O)O[C@@H]2O[C@@]3(C)CC[C@@H]4[C@H](C)CC[C@@H]1[C@@]24OO3,inactive,
CC[C@H](C=C[C@@H](C)[C@H]1CC[C@H]2[C@@H]3CC=C4C[C@@H](O)CC[C@]4(C)[C@@H]3CC[C@]12C)C(C)C,inactive,
CCNC(=O)[C@H]1O[C@@H](n2cnc3c(N)nc(NCCc4ccc(CCC(=O)O)cc4)nc32)[C@H](O)[C@H]1O,inactive,
CCc1cc(-c2n[nH]c(C)c2-c2ccc3c(c2)OCCO3)c(O)cc1O,inactive,
C[C@H](c1ccc(F)cc1CCCC(=O)O)N(c1cc(F)ccc1F)S(=O)(=O)c1ccc(Cl)cc1,inactive,
COc1ccc2ccc(=O)oc2c1CC=C(C)C,inactive,
CCOC(=O)c1c(CSc2ccccc2)n(C)c2cc(Br)c(O)c(CN(C)C)c12,inactive,
Nc1ccc(-c2ccc3ncc4ccc(=O)n(-c5cccc(C(F)(F)F)c5)c4c3c2)cn1,inactive,
CN1CCN(c2ncc(-c3cc(Cl)cc(Cl)c3Cl)c(N)n2)CC1,inactive,
CCN(CCO)CCCOc1ccc2c(Nc3cc(CC(=O)Nc4cccc(F)c4)[nH]n3)ncnc2c1,inactive,
CC1(COc2ccc3c(c2)ncn3-c2ccc3cccc(N4CCC(N)CC4)c3n2)COC1,inactive,
COc1cc2c(cc1OC)CC(=O)N(CCCN(C)C[C@H]1Cc3cc(OC)c(OC)cc31)CC2,inactive,
CCC(C)SSc1ncc[nH]1 (stereo not given),inactive,
CCCCCOC(=O)Nc1nc(=O)n([C@@H]2O[C@H](C)[C@@H](O)C2O)cc1F (stereo not given in full),inactive,

SMILES,Potency,"activity change, negative = inhibition"
Nc1ncnc2c1c(-c1cccc(OCc3ccccc3)c1)cn2C1CC(CN2CCC2)C1 (stereo not given),inactive,
Cc1cccc2c1CC[C@H](CN1CCC(c3c(Cl)cccc3Cl)CC1)C[C@@H]2O,inactive,
Cc1nc(NC(=O)N2CCC[C@@H]2C(N)=O)sc1-c1csc(C(C)(C)C)n1,inactive,
CCNC(=O)Nc1ccc(Oc2ncnc(N)c2C=NOC)cc1Cl,inactive,
Cc1[nH]c(C=C2C(=O)Nc3ccc(S(=O)(=O)N(C)c4cccc(Cl)c4)cc32)c(C)c1C(=O)N1CCN(C)CC1,inactive,
CN(C)CCN(C)C(=O)c1ccc(NC(=O)Nc2ccc(-c3nc(N4CCOCC4)c4ccn(CC(F)(F)F)c4n3)cc2)cc1,inactive,
C[C@@H](O[C@H]1OCCN(Cc2n[nH]c(=O)[nH]2)[C@@H]1c1ccc(F)cc1)c1cc(C(F)(F)F)cc(C(F)(F)F)c1,inactive,
CN1C(=O)C[C@H](C(=O)N[C@@H](Cc2cnc[nH]2)C(=O)N2CCC[C@@H]2C(N)=O)NC1=O,inactive,
CC(C)c1onc(-c2c(Cl)cccc2Cl)c1COc1ccc(C=Cc2cccc(C(=O)O)c2)c(Cl)c1,inactive,
NC(N)=Nc1nc(CSCCC(N)=NS(N)(=O)=O)cs1,inactive,
O=C1Nc2ccc(I)cc2C1=Cc1cc(Br)c(O)c(Br)c1,inactive,
CCCCC(C)(C)[C@H](O)C=C[C@H]1[C@H](O)CC(=O)[C@H]1CC=CCCCC(=O)O,inactive,
CNC(=O)c1c(-c2ccc(F)cc2)oc2cc(N(CCO)S(C)(=O)=O)c(C3CC3)cc12,inactive,
N=C1SC(=Cc2ccc(-c3ccc4c(c3)C(=O)NC4=O)o2)C(=O)N1c1ccc(Br)cc1,inactive,
NCc1c[nH]c(=S)n1[C@H]1CCc2c(F)cc(F)cc2C1,inactive,
COc1cc(N2CCN(C)CC2)ccc1Nc1nc(N)c(C(=O)c2c(Cl)cccc2Cl)s1,inactive,
CC(C)[C@H](O)C(=O)N[C@@H](C)C(=O)N[C@@H]1C(=O)N(C)CCc2ccccc21,inactive,
CN[C@H]1[C@@H](O[C@@H]2[C@H](O[C@@H]3[C@@H](O)[C@@H](O)[C@@H](N=C(N)N)[C@@H](O)[C@@H]3N=C(N)N)O[C@H](C)[C@@]2(O)C=O)O[C@@H](CO)[C@@H](O)[C@H]1O,,-2.24% [at 12.4 µM]
Nc1[nH]nc2nnc(-c3c(-c4ccccc4)nn4ccccc34)cc12,inactive,
NC(=O)c1ccc(N(C(N)=O)c2c(F)cccc2F)nc1-c1ccc(F)cc1F,inactive,
